Of roughly 7,900 targets only a part is listed; those with a hit were picked by preference. About 0.6% of all pairs of compound and target were hits. Values without a mark were called inactive.
How the values were obtained:
Test in all cases: log2 fold change, soluble protein after heating vs DMSO (PISA); higher = thermal stabilisation; K562 cells, 10 uM, 30 min; active = over 0.2 and 3.5 SD of the protein, either way, in both replicates (recomputed)
[1] = compound: CC1=C(C=C(C=C1)NC(=O)C2=CC(=CC=C2)N(C)C)NC(=O)C3=CC=C(C=C3)O
Method in brief: (§1)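 Soluble protein was quantified by TMTpro 16plex LC-MS/MS after channel sums were equalised. It was obtained as the supernatant after 21,000xg for 90 min from pooled aliquots of K562 cells (2×10^6 cells/mL, 10 μM compound, 30 min) heated for 3 min across 48°C-58°C and extracted in PBS with 0.5% NP-40 at 4°C. Thermal stability values are relative to control samples and come from duplicates. They are given as log2 fold changes.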

[2] = compound: CC1=NC(=CC=C1)C2=C(N=C(N2)C(C)(C)C)C3=CC4=NC=CN=C4C=C3
Method in brief: as §1

[3] = compound: CCCc1cc(C)[nH]c(=O)c1CNC(=O)c1cc(-c2ccnc(N3CCN(C)CC3)c2)cc2c1cnn2C(C)C
Method in brief: as §1

givinostat = compound: CCN(CC)Cc1ccc2cc(COC(=O)Nc3ccc(C(=O)NO)cc3)ccc2c1 [givinostat]
Method in brief: as §1

barasertib = compound: CCN(CCCOc1ccc2c(Nc3cc(CC(=O)Nc4cccc(F)c4)[nH]n3)ncnc2c1)CCOP(=O)(O)O [barasertib]
Method in brief: as §1

[4] = compound: CC[C@H](C)N1C=C(C2=C(C=C(C=C21)C3=CN=C(C=C3)N4CCNCC4)C(=O)NCC5=C(C=C(NC5=O)C)C)C
Method in brief: as §1

[5] = compound: CCn1c(C(=O)N(C2CC2)C2CC2)cc2c3c(ncn3C)c(Nc3cc(C)n(C)n3)nc21
Method in brief: as §1

rosiglitazone = compound: CN(CCOC1=CC=C(C=C1)C[C@H]2C(=O)NC(=O)S2)C3=CC=CC=N3 (racemic) [rosiglitazone]
Method in brief: as §1

[6] = compound: CN1C2=C(C3=C1C(=O)N(N=C3)CC4=CC(=CC=C4)N)SC(=C2)S(=O)C
Method in brief: as §1

[7] = compound: CC1=CC=C(C=C1)SC2=C3C=C(SC3=CN=C2)C(=O)N
Method in brief: as §1

vemurafenib = compound: CCCS(=O)(=O)Nc1ccc(F)c(C(=O)c2c[nH]c3ncc(-c4ccc(Cl)cc4)cc23)c1F [vemurafenib]
Method in brief: as §1

[8] = compound: CCCS(=O)(=O)Nc1ccc(F)c(C(=O)c2c[nH]c3ncc(Cl)cc23)c1F
Method in brief: as §1

[9] = compound: CC[C@@H]1C(=O)N(C)c2cnc(Nc3ccc(C(=O)NC4CCN(C)CC4)cc3OC)nc2N1C1CCCC1
Method in brief: as §1

volasertib = compound: CC[C@@H]1C(=O)N(C)c2cnc(Nc3ccc(C(=O)N[C@H]4CC[C@H](N5CCN(CC6CC6)CC5)CC4)cc3OC)nc2N1C(C)C [volasertib]
Method in brief: as §1

[10] = compound: CN(C)CC(=O)Nc1ccc2[nH]c(=O)c3ccccc3c2c1
Method in brief: as §1

[11] = compound: CC1=C(C=C(C=C1)NC(=O)C2=CC(=CC=C2)C(C)(C)C#N)NC3=CC4=C(C=C3)N=CN(C4=O)C
Method in brief: as §1

Nexturastat A = compound: CCCCN(Cc1ccc(C(=O)NO)cc1)C(=O)Nc1ccccc1 [Nexturastat A]
Method in brief: as §1

epoxomicin = compound: CC[C@H](C)[C@@H](C(=O)N[C@@H]([C@@H](C)O)C(=O)N[C@@H](CC(C)C)C(=O)[C@]1(CO1)C)NC(=O)[C@H]([C@@H](C)CC)N(C)C(=O)C [epoxomicin]
Method in brief: as §1

[12] = compound: CCn1cc(-c2ccnc3[nH]c(-c4cccc(CN(C)C)c4)cc23)c(-c2ccc(NC(=O)N(C)C)cc2)n1
Method in brief: as §1

[13] = compound: CN1CCC(CNc2ccc3ncc(-c4cccc(OC(F)(F)F)c4)n3n2)CC1
Method in brief: as §1

Sequence of UniProt Q14671 (Q14671 whole entry, looked up): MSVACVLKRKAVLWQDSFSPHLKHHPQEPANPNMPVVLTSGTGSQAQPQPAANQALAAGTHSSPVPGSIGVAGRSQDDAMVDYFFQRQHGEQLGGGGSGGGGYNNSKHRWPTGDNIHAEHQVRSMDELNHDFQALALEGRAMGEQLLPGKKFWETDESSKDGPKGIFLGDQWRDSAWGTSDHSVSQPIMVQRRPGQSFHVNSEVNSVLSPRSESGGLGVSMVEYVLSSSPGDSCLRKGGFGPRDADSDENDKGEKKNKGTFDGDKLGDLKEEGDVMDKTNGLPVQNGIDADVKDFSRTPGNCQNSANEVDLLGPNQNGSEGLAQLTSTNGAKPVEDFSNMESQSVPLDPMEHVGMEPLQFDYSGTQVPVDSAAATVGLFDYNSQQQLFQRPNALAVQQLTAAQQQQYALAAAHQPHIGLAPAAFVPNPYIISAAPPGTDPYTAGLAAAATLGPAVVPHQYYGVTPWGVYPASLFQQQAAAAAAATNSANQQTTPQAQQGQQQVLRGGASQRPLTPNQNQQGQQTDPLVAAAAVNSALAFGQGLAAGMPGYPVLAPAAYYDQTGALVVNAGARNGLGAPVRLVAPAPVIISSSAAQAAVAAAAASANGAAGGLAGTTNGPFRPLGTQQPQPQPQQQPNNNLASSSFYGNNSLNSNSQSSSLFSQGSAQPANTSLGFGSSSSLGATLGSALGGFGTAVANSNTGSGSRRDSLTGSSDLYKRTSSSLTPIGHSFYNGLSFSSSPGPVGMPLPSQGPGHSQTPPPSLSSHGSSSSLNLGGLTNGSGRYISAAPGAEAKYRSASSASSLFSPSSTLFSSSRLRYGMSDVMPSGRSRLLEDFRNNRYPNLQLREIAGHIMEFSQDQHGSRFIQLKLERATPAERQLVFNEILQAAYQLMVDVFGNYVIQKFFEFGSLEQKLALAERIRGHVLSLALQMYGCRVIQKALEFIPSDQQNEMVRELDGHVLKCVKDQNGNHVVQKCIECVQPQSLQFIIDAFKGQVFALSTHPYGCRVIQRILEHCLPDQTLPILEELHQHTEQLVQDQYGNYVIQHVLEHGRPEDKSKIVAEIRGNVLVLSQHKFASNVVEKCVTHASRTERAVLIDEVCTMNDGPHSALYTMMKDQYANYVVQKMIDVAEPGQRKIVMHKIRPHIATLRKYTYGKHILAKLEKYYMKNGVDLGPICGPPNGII
Sequence of UniProt O43924 (O43924 whole entry, looked up): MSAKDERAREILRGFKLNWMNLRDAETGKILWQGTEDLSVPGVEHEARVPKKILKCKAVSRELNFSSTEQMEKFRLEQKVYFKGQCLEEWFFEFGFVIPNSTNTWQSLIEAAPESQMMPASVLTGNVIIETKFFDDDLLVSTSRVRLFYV
Sequence of UniProt Q86UU1 (Q86UU1 whole entry, looked up): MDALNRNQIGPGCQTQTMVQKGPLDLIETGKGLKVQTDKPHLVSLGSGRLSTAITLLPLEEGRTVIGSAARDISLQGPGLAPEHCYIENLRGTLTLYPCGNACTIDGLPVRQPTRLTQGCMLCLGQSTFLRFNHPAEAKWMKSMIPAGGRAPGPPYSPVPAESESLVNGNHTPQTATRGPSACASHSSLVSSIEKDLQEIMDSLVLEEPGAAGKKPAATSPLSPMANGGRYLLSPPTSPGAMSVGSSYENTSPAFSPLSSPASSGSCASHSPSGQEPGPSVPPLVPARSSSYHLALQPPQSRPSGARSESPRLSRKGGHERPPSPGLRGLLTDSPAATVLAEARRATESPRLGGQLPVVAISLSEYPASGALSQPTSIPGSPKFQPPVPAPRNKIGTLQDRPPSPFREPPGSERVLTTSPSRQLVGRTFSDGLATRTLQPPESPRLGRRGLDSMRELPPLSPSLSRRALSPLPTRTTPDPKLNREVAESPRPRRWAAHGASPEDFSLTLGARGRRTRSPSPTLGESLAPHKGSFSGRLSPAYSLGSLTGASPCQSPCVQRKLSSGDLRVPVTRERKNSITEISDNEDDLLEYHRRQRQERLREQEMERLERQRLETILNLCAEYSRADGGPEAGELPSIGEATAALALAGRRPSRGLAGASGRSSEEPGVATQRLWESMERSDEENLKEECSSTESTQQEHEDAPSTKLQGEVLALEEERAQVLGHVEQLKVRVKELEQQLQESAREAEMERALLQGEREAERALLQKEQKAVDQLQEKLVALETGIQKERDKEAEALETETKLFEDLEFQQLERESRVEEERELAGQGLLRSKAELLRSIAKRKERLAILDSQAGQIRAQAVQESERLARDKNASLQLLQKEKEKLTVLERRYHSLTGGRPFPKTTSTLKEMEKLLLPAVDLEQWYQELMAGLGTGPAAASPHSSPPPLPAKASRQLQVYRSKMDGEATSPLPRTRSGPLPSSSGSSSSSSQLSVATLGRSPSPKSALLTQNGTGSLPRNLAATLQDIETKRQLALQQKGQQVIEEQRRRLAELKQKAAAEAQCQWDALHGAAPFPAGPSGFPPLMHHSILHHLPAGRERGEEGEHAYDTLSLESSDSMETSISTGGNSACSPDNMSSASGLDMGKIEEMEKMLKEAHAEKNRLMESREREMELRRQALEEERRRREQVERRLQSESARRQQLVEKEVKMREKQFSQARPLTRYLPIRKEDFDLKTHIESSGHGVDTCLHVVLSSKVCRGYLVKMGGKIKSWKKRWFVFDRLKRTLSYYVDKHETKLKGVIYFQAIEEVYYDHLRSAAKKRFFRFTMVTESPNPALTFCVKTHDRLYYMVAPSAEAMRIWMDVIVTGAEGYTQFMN
Sequence of UniProt Q15126 (Q15126 whole entry, looked up): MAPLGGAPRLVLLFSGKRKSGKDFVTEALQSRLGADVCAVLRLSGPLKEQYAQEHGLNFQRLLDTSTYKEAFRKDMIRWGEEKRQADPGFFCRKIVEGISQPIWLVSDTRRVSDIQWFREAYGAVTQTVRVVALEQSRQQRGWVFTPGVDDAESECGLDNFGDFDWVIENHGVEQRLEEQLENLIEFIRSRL
Sequence of UniProt Q02156 (Q02156 whole entry, looked up): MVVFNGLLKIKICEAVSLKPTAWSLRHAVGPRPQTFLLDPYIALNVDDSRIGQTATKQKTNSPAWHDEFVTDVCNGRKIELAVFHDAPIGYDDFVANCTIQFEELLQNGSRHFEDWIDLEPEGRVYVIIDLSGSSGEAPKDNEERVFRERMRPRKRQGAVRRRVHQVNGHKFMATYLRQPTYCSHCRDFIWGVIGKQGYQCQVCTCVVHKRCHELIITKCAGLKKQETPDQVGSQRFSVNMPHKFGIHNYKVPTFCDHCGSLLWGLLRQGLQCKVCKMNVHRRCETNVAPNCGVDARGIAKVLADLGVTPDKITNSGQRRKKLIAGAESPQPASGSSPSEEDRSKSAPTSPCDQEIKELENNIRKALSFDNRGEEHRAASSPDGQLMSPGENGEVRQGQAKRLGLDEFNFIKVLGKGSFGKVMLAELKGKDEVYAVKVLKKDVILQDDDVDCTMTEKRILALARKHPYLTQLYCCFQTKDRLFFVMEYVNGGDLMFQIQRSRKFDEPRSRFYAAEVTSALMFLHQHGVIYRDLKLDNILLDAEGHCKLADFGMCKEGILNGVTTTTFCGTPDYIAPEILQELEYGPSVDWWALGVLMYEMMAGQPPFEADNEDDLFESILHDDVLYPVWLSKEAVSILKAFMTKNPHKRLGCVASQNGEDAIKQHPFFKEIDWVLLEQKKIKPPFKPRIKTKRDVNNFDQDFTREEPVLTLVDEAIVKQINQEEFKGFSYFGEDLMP
Sequence of UniProt Q14442 (Q14442 whole entry, looked up): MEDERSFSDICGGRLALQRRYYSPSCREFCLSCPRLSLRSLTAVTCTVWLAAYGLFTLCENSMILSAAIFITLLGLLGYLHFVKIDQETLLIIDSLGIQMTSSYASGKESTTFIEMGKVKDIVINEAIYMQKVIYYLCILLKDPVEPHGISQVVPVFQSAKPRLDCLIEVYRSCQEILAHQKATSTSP
Sequence of UniProt Q8NDX5 (Q8NDX5 whole entry, looked up): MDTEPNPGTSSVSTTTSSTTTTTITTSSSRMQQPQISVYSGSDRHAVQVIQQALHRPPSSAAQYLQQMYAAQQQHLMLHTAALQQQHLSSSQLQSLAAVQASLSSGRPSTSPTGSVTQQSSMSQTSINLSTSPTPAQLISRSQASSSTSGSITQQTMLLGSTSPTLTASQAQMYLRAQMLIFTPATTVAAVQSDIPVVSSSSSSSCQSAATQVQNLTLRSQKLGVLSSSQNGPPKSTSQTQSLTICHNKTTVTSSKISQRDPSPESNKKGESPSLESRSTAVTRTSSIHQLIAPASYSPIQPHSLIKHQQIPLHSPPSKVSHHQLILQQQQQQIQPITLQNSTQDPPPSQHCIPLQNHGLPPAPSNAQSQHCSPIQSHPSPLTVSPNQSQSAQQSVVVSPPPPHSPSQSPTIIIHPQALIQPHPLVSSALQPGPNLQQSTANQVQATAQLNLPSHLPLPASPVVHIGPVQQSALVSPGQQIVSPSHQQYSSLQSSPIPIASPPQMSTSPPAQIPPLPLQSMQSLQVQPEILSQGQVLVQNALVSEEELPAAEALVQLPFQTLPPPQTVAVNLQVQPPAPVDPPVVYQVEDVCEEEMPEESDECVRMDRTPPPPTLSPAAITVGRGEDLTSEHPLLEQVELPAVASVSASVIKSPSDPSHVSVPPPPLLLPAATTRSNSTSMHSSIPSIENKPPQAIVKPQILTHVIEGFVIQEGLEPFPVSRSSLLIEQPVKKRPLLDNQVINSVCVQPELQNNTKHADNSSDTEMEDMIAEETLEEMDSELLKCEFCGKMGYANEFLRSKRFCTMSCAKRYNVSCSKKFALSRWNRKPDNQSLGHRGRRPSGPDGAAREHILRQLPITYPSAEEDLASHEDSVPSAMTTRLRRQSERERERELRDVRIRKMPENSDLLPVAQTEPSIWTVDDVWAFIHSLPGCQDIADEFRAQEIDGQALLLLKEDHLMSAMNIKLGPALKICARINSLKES
Sequence of UniProt P28065 (P28065 whole entry, looked up): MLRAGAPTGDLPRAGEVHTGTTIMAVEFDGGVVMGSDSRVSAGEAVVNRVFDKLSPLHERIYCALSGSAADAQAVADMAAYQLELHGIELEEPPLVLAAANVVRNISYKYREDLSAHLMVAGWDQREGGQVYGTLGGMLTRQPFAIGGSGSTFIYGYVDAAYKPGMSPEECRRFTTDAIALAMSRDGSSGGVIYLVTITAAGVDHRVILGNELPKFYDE

Row | Target | log2 fold change [1] | log2 fold change [2] | log2 fold change [3] | log2 fold change (givinostat) | log2 fold change (barasertib) | log2 fold change [4] | log2 fold change [5] | log2 fold change (rosiglitazone) | log2 fold change [6] | log2 fold change [7] | log2 fold change (vemurafenib) | log2 fold change [8] | log2 fold change [9] | log2 fold change (volasertib) | log2 fold change [10] | log2 fold change [11] | log2 fold change (Nexturastat A) | log2 fold change (epoxomicin) | log2 fold change [12] | log2 fold change [13]
1 | PCBP2 (UniProt F8VZX2) | -0.14 | 0.005 | -0.098 | 0.009 | -0.173 | 0.075 | 0.073 | 0.065 | 0.098 | – | – | – | – | – | – | – | – | – | – | –
2 | PSMA3 (UniProt H0YJ03) | 0.019 | -0.194 | – | – | – | – | – | – | 0.027 | 0.019 | -0.145 | -0.134 | 0.115 | 0.076 | -0.04 | – | – | – | – | –
3 | PHRF1 (UniProt Q9P1Y6) | -0.052 | – | 0.146 | 0.034 | – | – | 0.035 | – | – | -0.034 | – | -0.058 | – | 0.373 | – | – | – | – | – | –
4 | PPP2R5C isoform 2 (UniProt Q13362) | -0.047 | 0.022 | -0.016 | 0.048 | 0.055 | – | -0.099 | 0.009 | – | – | – | – | -0.209 | – | – | – | – | – | – | –
5 | PHC3 isoform 7 (UniProt Q8NDX5) | – | 0.266 | 0.116 | 0.17 | 0 | 0.178 | -0.113 | 0.066 | – | 0.088 | – | 0.096 | 0.076 | -0.163 | – | 0.102 | -0.43 | 0.254 | – | –
6 | PUM1 (UniProt Q14671) | – | -0.028 | – | 0.08 | – | – | -0.01 | – | 0.078 | – | – | – | – | – | – | – | – | – | -0.084 | -0.026
7 | PMVK (UniProt Q15126) | – | – | 0.016 | -0.068 | 0.014 | 0.069 | 0.028 | 0.067 | 0.036 | – | -0.041 | – | – | – | 0.018 | 0.006 | 0.085 | 0.003 | 0.142 | 0.057
8 | PPP2R5B (UniProt Q15173) | – | – | -0.013 | 0.083 | 0.009 | 0.021 | 0.025 | 0.11 | -0.05 | -0.131 | -0.104 | 0.104 | -0.348 | -0.173 | 0.128 | – | – | – | 0.015 | -0.529 (active)
9 | PLCXD1 (UniProt Q9NUJ7) | 0.05 | – | – | – | -0.003 | – | – | 0.009 | – | – | – | – | – | – | – | – | – | – | – | –
10 | PSMB9 (UniProt P28065) | – | -0.342 | – | -0.179 | 0.12 | – | -0.046 | -0.057 | – | -0.032 | -0.08 | -0.047 | 0.114 | 0.008 | -0.043 | -0.137 | -0.233 | 0.049 | 0.033 | 0.051
11 | PSD3 (UniProt Q9NYI0) | -0.059 | 0.023 | 0.025 | – | – | 0.061 | – | – | – | -0.01 | -0.019 | 0.049 | -0.019 | -0.108 | 0.004 | – | – | – | – | –
12 | POLR2E (UniProt P19388) | -0.094 | -0.091 | 0.099 | -0.007 | -0.03 | 0.018 | -0.104 | 0.01 | 0.092 | 0 | 0.031 | 0.018 | 0.027 | -0.067 | 0.034 | – | 0.005 | 0.065 | 0.015 | 0.09
13 | PSMD8 (UniProt K7ERW6) | – | -0.283 | – | – | – | – | – | – | – | – | -0.236 | – | – | – | 0.027 | – | – | – | – | –
14 | PDE6D (UniProt O43924) | – | -0.117 | -0.028 | -0.052 | 0.002 | -0.179 | 0.26 | -0.054 | -0.096 | – | -0.022 | – | – | – | 0.05 | -0.081 | 0.15 | 0.105 | -0.29 | 0.061
15 | PRKCE (UniProt Q02156) | – | 0.048 | -0.02 | -0.393 (active) | 0.013 | 0.099 | -0.054 | 0.068 | -0.106 | -0.012 | 0.077 | 0.085 | -0.051 | -0.125 | 0.036 | 0.041 | -0.242 | 0.036 | -0.067 | -0.16
16 | PRKX (UniProt P51817) | – | – | -0.103 | 0.036 | 0.126 | – | -0.019 | 0.191 | – | – | – | – | – | – | – | – | – | – | – | –
17 | PRR14L (UniProt Q5THK1) | – | – | – | – | – | -0.088 | – | – | – | -0.039 | -0.62 (active) | -0.038 | – | 0.218 | -0.134 | – | – | – | 0.006 | 0.073
18 | PHLDB1 isoform 2 (UniProt Q86UU1) | 0.01 | 0.047 | 0.14 | -0.012 | 0.117 | -0.06 | -0.02 | 0.055 | -0.022 | 0.047 | 0.031 | 0.016 | -0.03 | -0.222 | -0.034 | – | 0.045 | 0.061 | -0.04 | -0.585 (active)
19 | PDE4DIP (UniProt E9PS60) | – | 0.013 | – | 0.016 | – | – | -0.072 | – | – | – | -0.214 | – | 0.047 | – | 0.095 | – | – | – | – | –
20 | PIGH (UniProt Q14442) | 0.001 | 0 | -0.069 | -0.011 | -0.219 | – | 0.022 | 0.058 | 0.115 | 0.027 | 0 | -0.025 | 0.06 | -0.008 | 0.013 | – | 0.141 | -0.128 | -0.038 | 0.051
